40 compounds from PubChem BioAssay (NCATS) can be followed below.

Each structure is given as a SMILES string. Inconclusive results are not listed. Active and inactive are the calls of the source. Calls come from the whole dose curve; as a rule, active = well fitted cell-killing curve with a large enough effect; inconclusive = small, poorly fitted or top-dose-only effect, or effect the other way; inactive = no such curve, though single readings can be large or run the other way.
Potency is the fitted concentration of half-maximal effect.

A short description of the assay: Quantitative High-Throughput drug screen in 47 multiple myeloma cell lines against the NCATS MIPE library collection: L363_DSMZ cell viability assay (AID 1918984). Note: nearly all actives have a fitted effect of over 40% in size. The conditions noted are these: L363 myeloma viability, CellTiter-Glo ATP luminescence, 48 h; series mostly up to 45.8 µM. From the text: PI: Beverly A. Mock Ph.D.
Laboratory of Cancer Biology and Genetics,
Center for Cancer Research, National Cancer Institute,
National Institute of Health, Bethesda, Maryland
Drug resistance and disease progression are common in multiple myeloma (MM) patients, underscoring the need for new therapeutic combinations. […] We hypothesized that effective combinations would reduce MYC expression and enhance p16 activity. […] These preclinical data identify potentially useful drug combinations for evaluation in drug-resistant MM and reveal potential mechanisms of combined drug sensitivity.
Described herein is the primary MIPE qHTS used to cherrypick compounds. Validated compounds were then further tested for potential synergistic activiy.
[1] Peat TJ, Gaikwad SM, Dubois W, Gyabaah-Kessie N, Zhang S, Gorjifard S, Phyo Z, Andres M, Hughitt VK, Simpson RM, Miller MA, Girvin AT, Taylor A, Williams D, D'Antonio N, Zhang Y, Rajagopalan A, Flietner E, Wilson K, Zhang X, Shinn P, Klumpp-Thomas C, McKnight C, Itkin Z, Chen L, Kazandijian D, Zhang J, Michalowski AM, Simmons JK, Keats J, Thomas CJ, Mock BA. Drug combinations identified by high-throughput screening promote cell cycle transition and upregulate Smad pathways in myeloma. Cancer Lett. 2023 Aug 1;568:216284. doi: 10.1016/j.canlet.2023.216284. Epub 2023 Jun 24. PMID: 37356470; PMCID: PMC10408729.
SEQUENCE No. (e.g., 1, 2, 3, etc.); […] (e.g., Cells, Incubation, Reagent, etc.); VALUE and DESCRIPTION.
1; Cells; 5 uL; white, solid bottom 1536-well Greiner assay plate.
2; Compounds; 23 nL; Kalypsis pin tool (Wako USA) equipped with a 1536-well pin head to transfer to the assay plates.
3; Incubation; 48 hours; 37C incubation.
4; Reagent;5uL; CellTiter Glo (Promega).
5; Detector; 425V; Luminescence; Viewlux PerkinElmer.
NOTES (numbers refer to Sequence numbers above)
1. The cell-based screening methods employed in this study were like those previously published. Briefly, the corresponding myeloma cell lines were screened in 1,536-well plates with 500 cells, 5-uL per well for inhibition of cell viability (assessed by measuring ATP levels with CellTiterGlo).
2. NCATS MIPE 4.0 library of approved and investigational drugs were added using the Kalypsis pin tool. Wells treated with DMSO only for 100% viability and media only for 0% viability were used as controls.
3. The assay plates were covered and incubated for 48 hours in a 37C, 5% CO2 incubator with controlled humidity.
4. After 48 hours, CellTilter-GloTM luminescent substrate mix (Promega) reagent was added to the assay plate and plates we incubated for 5 min at room temperature.
5. Signal was measured as median relative luminescence units on a ViewLux (PerkinElmer) multiplate reader.
[1] Heske CM, Davis MI, Baumgart JT, Wilson K, Gormally MV, Chen L, Zhang X, Ceribelli M, Duveau DY, Guha R, Ferrer M, Arnaldez FI, Ji J, Tran HL, Zhang Y, Mendoza A, Helman LJ, Thomas CJ. Matrix Screen Identifies Synergistic Combination of PARP Inhibitors and Nicotinamide Phosphoribosyltransferase (NAMPT) Inhibitors in Ewing Sarcoma. Clin Cancer Res. 2017 Dec 1;23(23):7301-7311. doi: 10.1158/1078-0432.CCR-17-1121. Epub 2017 Sep 12. PMID: 28899971; PMCID: PMC6636827.
Consider `COc1ccc(OC)c(-c2nnc3ccc(-c4ccc(OC)c(O[C@@H]5CCOC5)c4)nn23)c1`, for which the Potency was 10500 nM (active). The value for `CCN1CCN(Cc2ccc(-c3cc4c(N[C@H](C)c5ccccc5)ncnc4[nH]3)cc2)CC1` was 23.5 nM (active); that for `CNC(=O)c1c(F)cccc1Nc1nc(Nc2cc3c(cc2OC)CCN3C(=O)CN(C)C)nc2[nH]ccc12` was “inactive”. In the case of `O=C1CCC[C@@H]2[C@H]3CCC[N+]4([O-])CCC[C@@H](CN12)[C@@H]34` (stereo not given in full) it was “inactive”; in that of `O=C(O)c1ccc2c(c1)nc(Nc1cccc(Cl)c1)c1ccncc12`, 4690 nM (active); in that of `Cc1cn(-c2cc(NC(=O)c3ccc(C)c(Nc4nccc(-c5cccnc5)n4)c3)cc(C(F)(F)F)c2)cn1`, “inactive”. In the case of `Nc1nc(Nc2ccc(S(N)(=O)=O)cc2)nn1C(=O)c1c(F)cccc1F` it was 2960 nM (active); in that of `C=CCn1c(=O)c2cnc(Nc3ccc(N4CCN(C)CC4)cc3)nc2n1-c1cccc(C(C)(C)O)n1`, 83.3 nM (active); in that of `C=CC(=O)Nc1cccc(Oc2nc(Nc3ccc(N4CCN(C)CC4)cc3)ncc2Cl)c1`, 5260 nM (active).

With `O=C(O)CCCc1c[nH]c2ccccc12`, the Potency result is “inactive”. The value for `O=c1[nH]c(=O)n(C2CCCO2)cc1F` (stereo not given) was “inactive”; that for `Nc1ccn([C@@H]2CS[C@H](CO)O2)c(=O)n1` was “inactive”; that for `CN(C)CC=CC(=O)Nc1cc2c(Nc3ccc(F)c(Cl)c3)ncnc2cc1O[C@H]1CCOC1` was 1320 nM (active). The value for `CCn1cc(-c2ccnc3[nH]c(-c4cccc(CN(C)C)c4)cc23)c(-c2ccc(NC(=O)N(C)C)cc2)n1` was 2090 nM (active); that for `O=C(O)CO.[NH2-].[NH2-].[Pt+2]` was “inactive”; that for `COC(=O)[C@]12CCC(C)(C)C[C@@H]1[C@@H]1C(=O)C=C3[C@@]4(C)C=C(C#N)C(=O)C(C)(C)[C@@H]4CC[C@@]3(C)[C@]1(C)CC2` was 526 nM (active). In the case of `CC1(C)O[C@@H]2C[C@@H]3[C@H]4C[C@@H](F)C5=CC(=O)C=C[C@]5(C)[C@@]4(F)[C@@H](O)C[C@]3(C)[C@]2(C(=O)CO)O1` it was 37.2 nM (active).

For `NC(=O)Nc1cc(-c2cccc(F)c2)sc1C(=O)N[C@H]1CCCNC1`, the Potency was 16.6 nM (active).

Turning to `Nc1cc(C(F)(F)F)c(-c2cc(N3CCOCC3)nc(N3CCOCC3)n2)cn1`, the Potency was 209 nM (active). In the case of `CC(=O)OCC(=O)[C@@]1(O)[C@H](C)C[C@H]2[C@@H]3C=C(C)C4=Cc5c(cnn5-c5ccccc5)C[C@]4(C)[C@@H]3[C@@H](O)C[C@@]21C` it was 46.9 nM (active); in that of `CC(C)(O)CCc1ccc(OCc2cc(-c3cccc(OC(F)F)c3)c3ncccc3c2)cc1`, “inactive”. In the case of `COc1cc2c(Nc3ccc(NC(=O)c4ccccc4)cc3)ncnc2cc1OCCCN1CCOCC1` it was “inactive”.

In the case of `CC(C)(C)OC(=O)Nc1ccc(-c2cc(C(=O)NCCCCCCC(=O)NO)no2)cc1`, the Potency is 469 nM (active). As to `Cc1cc(C(=O)N2CCN(c3cccc(Cl)c3)CC2)n(-c2ccccc2)n1`, the Potency was 132 nM (active).

In the case of `CC1(C)OC2=C(C(=O)c3ccccc3C2=O)[C@H](NCc2ccccc2)[C@H]1O`, the Potency is 2090 nM (active).

On to `CCc1c2c(nc3ccc(O)cc13)-c1cc3c(c(=O)n1C2)COC(=O)[C@]3(O)CC`, for which the Potency was 590 nM (active). The value for `Cn1c2ccccc2c2c3c(c4c5ccccc5n(CCC#N)c4c21)CNC3=O` was 209 nM (active); that for `Cc1ccc(NC(=O)C2(c3ccc4c(c3)OC(F)(F)O4)CC2)nc1-c1cccc(C(=O)O)c1` was 29.6 nM (active). The value for `O=C(Nc1cc(C(F)(F)F)cc(C(F)(F)F)c1)c1cc(Cl)ccc1O` was 833 nM (active); that for `NC(=O)c1c(OCc2c(F)cc(Br)cc2F)nsc1NC(=O)NCCCCN1CCCC1` was “inactive”; that for `COc1cccc(-c2ccc(NC(=O)C3=C(C(=O)O)CCC3)c(F)c2)c1` was “inactive”. In the case of `COc1ccc(C(=O)CC2(O)C(=O)Nc3c(Cl)ccc(Cl)c32)cc1` (stereo not given) it was 1660 nM (active); in that of `CC1(O)CC(c2nc(-c3ccc4ccc(-c5ccccc5)nc4c3)c3c(N)nccn23)C1` (stereo not given), 662 nM (active); in that of `OCc1ccc(-c2ccc(-c3ccc(CO)s3)o2)s1`, “inactive”. On to `Cc1cc(Nc2cc(NC(=O)c3c(Cl)cccc3Cl)ccn2)nc(N)n1`, for which the Potency was 1660 nM (active). In the case of `CNC(=O)c1cc(Oc2ccc(NC(=O)Nc3cc(C(C)(C)C)nn3-c3ccc4ncccc4c3)c(F)c2)ccn1` it was 18700 nM (active); in that of `O=C(c1cncc(Br)c1)N1CCC(N2CCCC2)CC1`, “inactive”; in that of `CC(C)c1cc(C(=O)N2Cc3ccc(CN4CCN(C)CC4)cc3C2)c(O)cc1O`, 59 nM (active). In the case of `O=C(Nc1cn[nH]c1-c1nc2ccc(CN3CCOCC3)cc2[nH]1)NC1CC1`, the Potency was 2640 nM (active). As for `CC(NCc1ccc2c(c1)nc(NC(=O)c1ccc(-c3cn[nH]c3)s1)n2CC(C)(C)O)C(C)(C)C` (stereo not given), the Potency is 105 nM (active).
